PubChem BioAssay (NCATS)
“And” between values parts separate entries of the source, which are not always exact repeats. Identical values can stand only once. Inconclusive results are not listed. The source made the active and inactive calls. Unless noted, calls follow the shape of the dose curve; as a rule, active = well fitted curve in the direction sought with a large enough effect; inconclusive = small, poorly fitted or top-dose-only effect, or another doubt; inactive = no such curve, though single readings can be large; an effect the other way counts as inactive or inconclusive.

Experiments:
[1] = qHTS drug screen for cell cycle checkpoint inhibitors in PARPi-resistant BRCA-mutant ovarian cancer cell lines. (AID 1963452; calls by dose curve); conditions: PEO1/OlaR viability, CellTiter-Glo luminescence, 96 h, stronger effect = lower value
How it was run: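 PEO1, PEO4 and PEO1/OlaR ovarian cancer cells, 600 per well, exposed 96 h at 37C to a dilution series. Viability read by CellTiter-Glo luminescence, normalized to DMSO and empty wells; activity summarized as Z-AUC.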

[2] = qHTS profiling for inhibitors of Plasmodium falciparum proliferation (AID 504749); also: nearly all actives have a fitted effect of over 60% in size; also: potency is read from the fitted curve at half-maximal effect;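 as to activity, negative = inhibition: 0% = DMSO vehicle and full inhibition = artemisinin control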; conditions: P. falciparum in erythrocytes, SYBR Green DNA, 72 h
How it was run: (§1)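 P. falciparum-infected erythrocytes (0.3% parasitemia, 2.5% hematocrit) incubated with compound 72 h at 37 C, 5% CO2. Parasite DNA detected by SYBR Green after lysis, overnight at room temperature; normalised to 0.29 uM artemisinin and DMSO.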

3D7 = test: as above; conditions: P. falciparum in erythrocytes, SYBR Green DNA, 72 h; series mostly up to 28.7 µM
How it was run: as §1

7G8 = test: as above; conditions: P. falciparum in erythrocytes, SYBR Green DNA, 72 h; series mostly up to 28.7 µM
How it was run: as §1

AA1029 = test: as above; conditions: P. falciparum in erythrocytes, SYBR Green DNA, 72 h; series mostly up to 28.7 µM
How it was run: as §1

AS120 = test: as above; conditions: P. falciparum in erythrocytes, SYBR Green DNA, 72 h; series mostly up to 28.7 µM
How it was run: as §1

ATS189 = test: as above; conditions: P. falciparum in erythrocytes, SYBR Green DNA, 72 h; series mostly up to 28.7 µM
How it was run: as §1

ATS95 = test: as above; conditions: P. falciparum in erythrocytes, SYBR Green DNA, 72 h; series mostly up to 28.7 µM
How it was run: as §1

C2A = test: as above; conditions: P. falciparum in erythrocytes, SYBR Green DNA, 72 h; series mostly up to 28.7 µM
How it was run: as §1

CP185 = test: as above; conditions: P. falciparum in erythrocytes, SYBR Green DNA, 72 h; series mostly up to 28.7 µM
How it was run: as §1

[3] = target: Cytochrome P450 2D6 (Homo sapiens) (UniProt P10635); test: qHTS for inhibitors of CYP2D6 against the NCATS DSHEA and TCM libraries (AID 1919972); conditions: CYP2D6 enzymatic inhibition, luminescence qHTS; series mostly up to 34.1 µM; also: % is scaled to controls: 0 for no effect and ±100 for the full control effect
Chain of Cytochrome P450 2D6 (Homo sapiens) (P10635 whole entry, looked up): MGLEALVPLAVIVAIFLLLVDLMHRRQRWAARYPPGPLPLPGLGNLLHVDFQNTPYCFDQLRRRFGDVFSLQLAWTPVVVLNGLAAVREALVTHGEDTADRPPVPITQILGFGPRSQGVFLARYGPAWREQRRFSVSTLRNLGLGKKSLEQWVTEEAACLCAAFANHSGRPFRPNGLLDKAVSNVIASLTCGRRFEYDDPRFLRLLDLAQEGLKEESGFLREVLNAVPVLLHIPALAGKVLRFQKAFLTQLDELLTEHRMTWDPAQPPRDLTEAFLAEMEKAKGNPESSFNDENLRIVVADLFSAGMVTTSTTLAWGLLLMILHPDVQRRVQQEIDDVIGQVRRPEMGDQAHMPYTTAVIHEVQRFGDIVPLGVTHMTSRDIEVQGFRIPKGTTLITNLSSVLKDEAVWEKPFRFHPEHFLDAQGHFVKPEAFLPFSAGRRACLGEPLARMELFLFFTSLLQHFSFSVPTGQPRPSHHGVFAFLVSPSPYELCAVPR
How it was run: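 Luminescent P450-Glo read-out of CYP2D6 turnover of a luciferin substrate after NADPH-driven reaction of 30-45 min at room temperature. Compounds were first preincubated 15 min with enzyme at titrated concentrations; quinidine was the intraplate control.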

[4] = target: Cytochrome P450 2C9 (Homo sapiens) (UniProt P11712); test: qHTS for inhibitors of CYP2C9 against the NCATS DSHEA and TCM libraries (AID 1919973); conditions: recombinant CYP2C9 enzyme activity, luminescence; series mostly up to 34.1 µM;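 also: luminogenic pro-luciferin CYP2C9 substrate turned into luciferin with NADPH regeneration; % is scaled to controls: 0 for no effect and ±100 for the full control effect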
Chain of Cytochrome P450 2C9 (Homo sapiens) (P11712 whole entry, looked up, canonical isoform): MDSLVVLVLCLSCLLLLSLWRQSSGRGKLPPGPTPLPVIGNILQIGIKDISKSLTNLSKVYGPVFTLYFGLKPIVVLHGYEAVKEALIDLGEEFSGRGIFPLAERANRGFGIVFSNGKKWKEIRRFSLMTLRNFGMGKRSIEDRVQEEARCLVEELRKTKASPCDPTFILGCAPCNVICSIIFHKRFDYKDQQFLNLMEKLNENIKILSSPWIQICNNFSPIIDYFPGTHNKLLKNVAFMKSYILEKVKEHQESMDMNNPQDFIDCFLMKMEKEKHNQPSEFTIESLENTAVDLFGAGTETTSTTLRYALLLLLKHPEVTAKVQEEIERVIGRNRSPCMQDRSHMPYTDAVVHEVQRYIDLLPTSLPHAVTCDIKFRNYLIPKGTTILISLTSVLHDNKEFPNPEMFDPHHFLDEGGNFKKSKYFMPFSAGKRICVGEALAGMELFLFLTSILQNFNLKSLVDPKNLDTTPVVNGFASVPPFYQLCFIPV
How it was run: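 Read-out is luminescence after P450-Glo detection (30 min, RT). Before that: 15 min compound–enzyme preincubation, then 30-45 min reaction with 1x NADPH regeneration solution, substrate concentration isoform-specific.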

[5] = KB-3-1 P-gp reporter qHTS against the NCATS DSHEA and TCM libraries (AID 1919975); conditions: KB-3-1 parental cells, CellTiter-Glo luminescence viability, 72 h; series mostly up to 26.1 µM; also: 0% is about no effect
How it was run: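 KB-3-1 parental line, 1536-well qHTS: cells seeded, ~4 h attachment, pintool compound addition, ~72 h at 37C, then CellTiter-Glo, 30 min RT, luminescence. Concentration-response format.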

[6] = target: Cytochrome P450 1A2 (Homo sapiens) (UniProt P05177); test: qHTS for inhibitors of CYPIA2 against the NCATS DSHEA and TCM libraries (AID 1919976); conditions: recombinant CYP1A2 enzyme activity, luminescence; series mostly up to 37 µM;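 also: light from luciferin formed by CYP1A2 from a pro-luciferin substrate; % is scaled to controls: 0 for no effect and ±100 for the full control effect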
Chain of Cytochrome P450 1A2 (Homo sapiens) (P05177 whole entry, looked up): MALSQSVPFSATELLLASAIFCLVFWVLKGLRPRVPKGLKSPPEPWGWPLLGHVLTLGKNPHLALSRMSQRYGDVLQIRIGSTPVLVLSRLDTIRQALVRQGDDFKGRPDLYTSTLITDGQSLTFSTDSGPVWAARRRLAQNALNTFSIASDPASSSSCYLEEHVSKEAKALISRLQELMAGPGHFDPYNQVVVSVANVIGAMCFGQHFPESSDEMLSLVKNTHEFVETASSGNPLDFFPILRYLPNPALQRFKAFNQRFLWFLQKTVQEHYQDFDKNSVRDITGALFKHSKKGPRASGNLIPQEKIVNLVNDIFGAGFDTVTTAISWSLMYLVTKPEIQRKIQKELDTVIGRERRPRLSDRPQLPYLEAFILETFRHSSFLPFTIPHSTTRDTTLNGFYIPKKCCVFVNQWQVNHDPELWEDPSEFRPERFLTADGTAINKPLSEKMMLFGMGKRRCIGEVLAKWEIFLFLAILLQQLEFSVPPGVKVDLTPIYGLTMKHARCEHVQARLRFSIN
How it was run: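 CYP1A2 + luciferin substrate, 100 mM KPO4-type buffer; cmpd 15 min RT; 1x NADPH regen, 30-45 min RT dark; detection reagent 30 min RT; luminescence. Minus-enzyme wells as background; furafylline intraplate control.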

[7] = qHTS Counterscreen for compound interference against the NCATS DSHEA and TCM libraries (AID 1919978); conditions: firefly luciferase detection reagent interference, luminescence;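 also: compounds preincubated with 1 µM D-luciferin or buffer before detection reagent; % of control where 0% means no effect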
How it was run: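 Compounds, titrated from 19.5 nM to 39.8 uM final, were pinned onto 1 uM D-luciferin or plain 100 mM potassium phosphate. After 15 min at room temperature, luciferin detection reagent was added for 30 min before the luminescence read.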

[8] = Dual reporter qHTS for agonist of Pregnane X Receptor (hPXR) against the NCATS DSHEA and TCM libraries: Fluorescence readout (AID 1920058); conditions: PXR dual reporter cells; series mostly up to 40 µM; also: 0% is about no effect
How it was run: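 HepG2 hPXR-Luc, 2000 cells/well, 5 h attach; cpds ~24 h, 37 °C/5% CO2; CellTiter-Fluor 1 h; fluor. Ex/Em 405/540 nm = viability.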

[9] = target: Nuclear receptor subfamily 1 group I member 2 (Homo sapiens) (UniProt O75469); test: Dual reporter qHTS for agonist of Pregnane X Receptor (hPXR) against the NCATS DSHEA and TCM libraries: Luminescence readout (AID 1920059); conditions: hPXR dual reporter cells, luciferase luminescence agonist; series mostly up to 40 µM; also: 0% is about no effect
Chain of Nuclear receptor subfamily 1 group I member 2 (Homo sapiens) (O75469 whole entry, looked up): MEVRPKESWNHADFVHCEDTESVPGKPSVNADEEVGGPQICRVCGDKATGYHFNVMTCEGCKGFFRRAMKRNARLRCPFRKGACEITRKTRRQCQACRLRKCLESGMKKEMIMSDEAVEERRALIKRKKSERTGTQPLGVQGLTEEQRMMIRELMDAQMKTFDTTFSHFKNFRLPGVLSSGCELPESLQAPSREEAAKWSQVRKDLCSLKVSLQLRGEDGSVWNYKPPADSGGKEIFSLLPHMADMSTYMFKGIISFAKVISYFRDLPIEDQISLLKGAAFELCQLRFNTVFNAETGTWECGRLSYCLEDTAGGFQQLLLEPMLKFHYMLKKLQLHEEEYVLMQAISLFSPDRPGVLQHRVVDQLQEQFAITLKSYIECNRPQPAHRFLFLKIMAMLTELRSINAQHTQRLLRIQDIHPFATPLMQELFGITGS
How it was run: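 hPXR-Luc HepG2 cells, 2000/well in 5% charcoal-stripped FBS medium, attached 5 h, then exposed 24 h at 37C to compounds. Viability by CellTiter-Fluor, then luciferase luminescence with ONE-Glo.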

[10] = Dual reporter qHTS for antagonist of Pregnane X Receptor (hPXR) against the NCATS DSHEA and TCM libraries: Fluorescence Readout (AID 1920061); conditions: PXR dual reporter cells, antagonist mode; series mostly up to 40 µM; also: 0% is about no effect
How it was run: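 Antagonist mode: rifampicin 2 uM final co-added with compounds to hPXR-LucHepG2 cells for 24 h at 37C. Viability by CellTiter-Fluor, Ex/Em 405/540 nm, 1 h; reporter by ONE-Glo luminescence.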

[11] = measured here: PEO1 parental Z-AUC
[12] = at 28.7 µM (top of the series), parasite line A
[13] = at 28.7 µM (top of the series), parasite line B

CCN(CC)CCNC(=O)c1c(C)[nH]c(/C=C2\C(=O)Nc3ccc(F)cc32)c1C
-0.0779: Z-AUC ([1]; measured here: PEO4 Z-AUC)
inactive: Z-AUC [1] -0.535
-0.162: Z-AUC [1, 11]
active: Potency ([2]; parasite line A) 6.31 µM | Potency ([2]; parasite line B) 8.91 µM | Potency (3D7) 8.91 µM | Potency (7G8) 3.98 µM | Potency (AA1029) 8.91 µM | Potency (AS120) 7.08 µM | Potency (ATS189) 8.91 µM | Potency (ATS95) 7.08 µM | Potency (C2A) 11.2 µM | Potency (CP185) 7.08 µM

CC(=O)OCC(=O)[C@@]1(O)CC[C@H]2[C@@H]3CCC4=CC(=O)CC[C@]4(C)[C@H]3C(=O)C[C@@]21C
inactive: Z-AUC [1] -1.11
-0.142: Z-AUC [1, 11]
-0.613: Z-AUC ([1]; measured here: PEO4 Z-AUC)

c1ccc(CN(CC2=NCCN2)c2ccccc2)cc1
inactive: activity, negative = inhibition [2, 12] -1.61% | activity, negative = inhibition [2, 13] -1.95% | Potency (3D7)
active: Potency (7G8) 4.47 µM

CC1=C(/C=C/C(C)=C/C=C/C(C)=C/C(=O)O)C(C)(C)CCC1
0.421: Z-AUC ([1]; measured here: PEO4 Z-AUC)
inactive: Z-AUC [1] -0.215 | activity, negative = inhibition [2, 12] 11.8% | activity, negative = inhibition [2, 13] -26.7% | Potency (3D7) | Potency (7G8) | Potency (AA1029) | Potency (AS120) | Potency (ATS189) | Potency (ATS95) | Potency (C2A) | Potency (CP185)
0.0467: Z-AUC [1, 11]

CCCCN(CCCC)CC(O)c1cc(Cl)cc2c1-c1ccc(Cl)cc1/C2=C/c1ccc(Cl)cc1 (stereo not given)
-0.228: Z-AUC ([1]; measured here: PEO4 Z-AUC)
inactive: Z-AUC [1] -0.171
active: Potency ([2]; parasite line A) 0.0251 µM | Potency ([2]; parasite line B) 0.0071 µM | Potency (3D7) 0.0158 µM | Potency (7G8) 0.0028 µM | Potency (AA1029) 0.0141 µM | Potency (AS120) 0.01 µM | Potency (ATS189) 0.0126 µM | Potency (ATS95) 0.0126 µM | Potency (C2A) 0.0447 µM | Potency (CP185) 0.0316 µM
-0.362: Z-AUC [1, 11]

CCOc1ccc2ccccc2c1C(=O)N[C@@H]1C(=O)N2[C@@H]1SC(C)(C)[C@@H]2C(=O)O
inactive: activity, negative = inhibition ([2]; at 12.8 µM (top of the series), parasite line A) 11.5% | activity, negative = inhibition ([2]; at 12.8 µM (top of the series), parasite line B) -19.5% | Potency (3D7) | Potency (7G8) | Potency (AA1029) | Potency (AS120) | Potency (ATS189) | Potency (ATS95) | Potency (C2A) | Potency (CP185)

O=c1cc[nH]c(=O)[nH]1
inactive: activity, negative = inhibition [2, 12] 9.07% | activity, negative = inhibition [2, 13] 2.41% | Potency (3D7) | Potency (7G8) | Potency (AA1029) | Potency (AS120) | Potency (ATS189) | Potency (ATS95) | Potency (C2A) | Potency (CP185)

O=C1O[C@H]([C@@H](O)CO)C(O)=C1O
inactive: outcome [3] | outcome [4] | outcome [5] | outcome [6] | max response [7] -0.0092% | outcome [8] | outcome [9] | outcome [10] | activity, negative = inhibition [2, 12] 10.5% | activity, negative = inhibition [2, 13] 5.51% | Potency (3D7) | Potency (7G8) | Potency (AA1029) | Potency (AS120) | Potency (ATS189) | Potency (ATS95) | Potency (C2A) | Potency (CP185)

O=C1Nc2ccc(Cl)cc2[C@@](C#CC2CC2)(C(F)(F)F)O1
-0.432 and 0.539: Z-AUC [1, 11]
-0.62 and -0.612: Z-AUC ([1]; measured here: PEO4 Z-AUC)
inactive: Z-AUC [1] -0.995 and -0.662

NC(=O)c1ncn([C@@H]2O[C@H](CO)[C@@H](O)[C@H]2O)c1N
inactive: Z-AUC [1] -0.269
-0.745: Z-AUC [1, 11]
-0.555: Z-AUC ([1]; measured here: PEO4 Z-AUC)

NC(=O)NC(=O)Cc1ccccc1
inactive: activity, negative = inhibition [2, 12] 2.68% | activity, negative = inhibition [2, 13] -4.74% | Potency (3D7) | Potency (7G8) | Potency (AA1029) | Potency (AS120) | Potency (ATS189) | Potency (ATS95) | Potency (C2A) | Potency (CP185)
